# Experiments:
# [1] = target: T1, GST-Nv-NF-kB (Ser allele) (Nematostella vectensis, UniProt A7UNT2 2-411); test: protein-binding microarray (PBM); PBM: ~300 nM protein, 6 mM HEPES pH 7.8, 80 mM KCl, 0.5 mM EDTA, 0.5 mM EGTA, 6% glycerol, 35 ng/ul poly-dIdC, 1% milk, 1 h, room temperature; Ap Aiptasia and Nv Nematostella (sea anemones) / Co Capsaspora / Aq Amphimedon (sponge) / Dm Drosophila / Hu human; RHD is the Rel homology domain; high values mean tight binding; conditions: dsDNA, one strand shown
# T1 sequence: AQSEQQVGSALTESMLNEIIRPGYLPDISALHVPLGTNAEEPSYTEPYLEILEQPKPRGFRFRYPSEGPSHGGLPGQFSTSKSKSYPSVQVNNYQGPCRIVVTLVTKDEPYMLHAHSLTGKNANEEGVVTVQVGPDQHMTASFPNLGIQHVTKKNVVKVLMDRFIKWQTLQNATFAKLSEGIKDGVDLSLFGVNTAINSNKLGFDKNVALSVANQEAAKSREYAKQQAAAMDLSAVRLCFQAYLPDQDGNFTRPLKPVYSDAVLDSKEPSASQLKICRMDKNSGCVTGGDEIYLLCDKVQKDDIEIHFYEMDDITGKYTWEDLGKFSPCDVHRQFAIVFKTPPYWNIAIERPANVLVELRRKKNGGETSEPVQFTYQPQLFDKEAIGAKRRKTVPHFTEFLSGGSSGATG
# GST-Hu-p50 = GST-Hu-p50 (Homo sapiens, UniProt P19838 7-356); test: as above; conditions: dsDNA, one strand shown
# Chain of GST-Hu-p50 (P19838 7-356): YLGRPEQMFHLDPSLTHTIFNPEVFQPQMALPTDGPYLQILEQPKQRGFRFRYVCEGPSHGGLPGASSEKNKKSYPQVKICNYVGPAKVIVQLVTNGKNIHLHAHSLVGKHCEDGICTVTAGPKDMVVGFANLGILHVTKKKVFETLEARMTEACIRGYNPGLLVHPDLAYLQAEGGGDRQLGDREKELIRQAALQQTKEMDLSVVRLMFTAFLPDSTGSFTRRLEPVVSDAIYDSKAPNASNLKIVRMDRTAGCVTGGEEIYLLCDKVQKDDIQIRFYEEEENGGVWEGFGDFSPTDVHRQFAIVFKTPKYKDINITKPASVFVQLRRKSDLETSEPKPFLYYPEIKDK
Sequence,binding signal [1] [z-score],binding signal (GST-Hu-p50) [z-score]
CCGATTAACATCAGGAATATTCCTGATGTTAATCGGGTCTTGATTCGCTTGACGCTGCTG,1.09,1.36
CCGATTAACATCAGGGGGTGATATGATGTTAATCGGGTCTTGATTCGCTTGACGCTGCTG,4.45,3.97
CCGATTAACATCAGGGGAATGACTGATGTTAATCGGGTCTTGATTCGCTTGACGCTGCTG,6.22,4.83
CCGATTAACATCAAATTCCCAGATGATGTTAATCGGGTCTTGATTCGCTTGACGCTGCTG,3.83,2.58
CCGATTAACATCAGGGAACCCCATGATGTTAATCGGGTCTTGATTCGCTTGACGCTGCTG,1.33,2.54
CCGATTAACATCAGGATCTTCCCTGATGTTAATCGGGTCTTGATTCGCTTGACGCTGCTG,1.87,1.9
CCGATTAACATCACGGGGGGTAATGATGTTAATCGGGTCTTGATTCGCTTGACGCTGCTG,2.9,2.48
CCGATTAACATCAGGGAAACCCATGATGTTAATCGGGTCTTGATTCGCTTGACGCTGCTG,3.84,3.11
CCGATTAACATCAGGGGGAGAGATGATGTTAATCGGGTCTTGATTCGCTTGACGCTGCTG,4.36,4.17
CCGATTAACATCAGGGGGCATTATGATGTTAATCGGGTCTTGATTCGCTTGACGCTGCTG,3.29,4.09
CCGATTAACATCAGGGGAGTGTATGATGTTAATCGGGTCTTGATTCGCTTGACGCTGCTG,4.51,3.04
CCGATTAACATCAGGCAATTCCCTGATGTTAATCGGGTCTTGATTCGCTTGACGCTGCTG,3.97,3.86
CCGATTAACATCAAGGGAAACCCTGATGTTAATCGGGTCTTGATTCGCTTGACGCTGCTG,4.43,2.93
CCGATTAACATCAGGAAATTTGATGATGTTAATCGGGTCTTGATTCGCTTGACGCTGCTG,1.01,1
CCGATTAACATCAGGGGGTACCCTGATGTTAATCGGGTCTTGATTCGCTTGACGCTGCTG,4.11,4.44
CCGATTAACATCAGGGGATGGGATGATGTTAATCGGGTCTTGATTCGCTTGACGCTGCTG,4.39,2.85
CCGATTAACATCAGGATTTTACCTGATGTTAATCGGGTCTTGATTCGCTTGACGCTGCTG,3.67,2.65
CCGATTAACATCAATGTCCCCCCTGATGTTAATCGGGTCTTGATTCGCTTGACGCTGCTG,4.42,3.89

Sequence,binding signal [1] [z-score],binding signal (GST-Hu-p50) [z-score]
CCGATTAACATCAACATCCCCCCTGATGTTAATCGGGTCTTGATTCGCTTGACGCTGCTG,5.5,4.91
CCGATTAACATCAAAAAGTTCCCTGATGTTAATCGGGTCTTGATTCGCTTGACGCTGCTG,5.17,4.09
CCGATTAACATCACGGTACTTCCTGATGTTAATCGGGTCTTGATTCGCTTGACGCTGCTG,4.94,2.86
CCGATTAACATCAGGAAGTTCCCTGATGTTAATCGGGTCTTGATTCGCTTGACGCTGCTG,2.53,3.79
CCGATTAACATCAGGCTTTTCCCTGATGTTAATCGGGTCTTGATTCGCTTGACGCTGCTG,4.44,3.4
CCGATTAACATCAGTACGGGAAATGATGTTAATCGGGTCTTGATTCGCTTGACGCTGCTG,2.82,1.94
CCGATTAACATCATAATTCCCAATGATGTTAATCGGGTCTTGATTCGCTTGACGCTGCTG,3.07,2.73
CCGATTAACATCAAAAAGGGAAATGATGTTAATCGGGTCTTGATTCGCTTGACGCTGCTG,6.22,3.72
CCGATTAACATCAAAACAGCCCCTGATGTTAATCGGGTCTTGATTCGCTTGACGCTGCTG,3.68,4.54
CCGATTAACATCAGGGTGTTTTATGATGTTAATCGGGTCTTGATTCGCTTGACGCTGCTG,2.32,4.01
CCGATTAACATCAGGGCGTCCCCTGATGTTAATCGGGTCTTGATTCGCTTGACGCTGCTG,4.47,4.86
CCGATTAACATCAGGGAATTAAATGATGTTAATCGGGTCTTGATTCGCTTGACGCTGCTG,3.98,2.43
CCGATTAACATCACAGTACCCCCTGATGTTAATCGGGTCTTGATTCGCTTGACGCTGCTG,3.98,3.45
CCGATTAACATCAATTCCCGTACTGATGTTAATCGGGTCTTGATTCGCTTGACGCTGCTG,1.96,1.41
CCGATTAACATCAGGATCTCCCCTGATGTTAATCGGGTCTTGATTCGCTTGACGCTGCTG,5.15,4.48
CCGATTAACATCAGACTTCCCCATGATGTTAATCGGGTCTTGATTCGCTTGACGCTGCTG,6.11,4.73
CCGATTAACATCAGGGGGGGCACTGATGTTAATCGGGTCTTGATTCGCTTGACGCTGCTG,3.3,3.87
CCGATTAACATCACGGGGAGTCCTGATGTTAATCGGGTCTTGATTCGCTTGACGCTGCTG,4.29,3.39
